Screens: PubChem BioAssay, National Center for Advancing Translational Sciences (NCATS)
Shiga inhibitor – A qHTS for Small Molecule Inhibitors of Shiga Toxin; AID 2315, 2010; 290,000 compounds, 9.2% hits; Vero cells, Shiga toxin protein synthesis inhibition reporter; inhibition, % at 38.7 µM; in the data active = inhibition mostly above about 28%, no sharp cut-off; inactive = mostly below about 43%; note: 0% is about no effect
FBPA Giardia inh – qHTS Assay for Inhibitors of Fructose-1,6-bisphosphate Aldolase from Giardia Lamblia | purified Giardia FBPA | Potency, µM (highest dose often 59.6 µM), inactives show at the top dose activity, negative = inhibition, most hits filed as inhibitors | 290,000 compounds, 0.71% hits | AID 2451, 2010; note: potency is the fitted concentration of half-maximal effect; % is set by controls: 0 for no effect and ±100 for the full control effect; nearly all actives have a fitted effect of over 55% in size
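40 nM FBPA preincubated 10 min at RT with compound (up to 57.5 uM final), then substrate plus GAPDH/TPI/NAD/arsenate coupling and diaphorase/resazurin added. Fluorescence read after 20 min at RT, 525/598 nm.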
NS1 inh – qHTS Assay for Inhibitors of Influenza NS1 Protein Function; Potency, µM (series often up to 46.1 µM), without a hit: at the top dose activity, positive = more growth; AID 2326, 2010; 270,000 compounds, 0.4% hits; calls by dose curve; note: potency is the fitted concentration of half-maximal effect; actives are rising curves; nearly all actives have a fitted effect of over 50% in size
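In this qHTS, NS1 from influenza A is expressed in budding yeast, where it slows growth. Cells are switched from glucose to 2% galactose medium (pH 6.0, -URA), treated with compound, and growth recovery is read at OD600.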
CHX counter – Cycloheximide Counterscreen for Small Molecule Inhibitors of Shiga Toxin; 300,000 compounds, 12% hits; max response, %; cell reporter, cycloheximide protein synthesis inhibition counterscreen; in the data active = max response mostly above about 13%, no sharp cut-off; inactive = mostly below about 14%; note: read at 38.3 µM for the half of the compounds with a filed dose; 0% is about no effect
LmPK inh – qHTS Assay for Inhibitors of Leishmania Mexicana Pyruvate Kinase (LmPK); Q27686; purified LmPK, Kinase-Glo ATP luminescence, 1 h; Potency, µM (top dose mostly 57.5 µM), inactives show at the highest dose activity change, negative = inhibition, most hits filed as inhibitors; 290,000 compounds, 0.37% hits; note: potency is the fitted concentration of half-maximal effect; % is set by controls: 0 for no effect and ±100 for the full control effect
Target sequence (Q27686 whole entry, looked up): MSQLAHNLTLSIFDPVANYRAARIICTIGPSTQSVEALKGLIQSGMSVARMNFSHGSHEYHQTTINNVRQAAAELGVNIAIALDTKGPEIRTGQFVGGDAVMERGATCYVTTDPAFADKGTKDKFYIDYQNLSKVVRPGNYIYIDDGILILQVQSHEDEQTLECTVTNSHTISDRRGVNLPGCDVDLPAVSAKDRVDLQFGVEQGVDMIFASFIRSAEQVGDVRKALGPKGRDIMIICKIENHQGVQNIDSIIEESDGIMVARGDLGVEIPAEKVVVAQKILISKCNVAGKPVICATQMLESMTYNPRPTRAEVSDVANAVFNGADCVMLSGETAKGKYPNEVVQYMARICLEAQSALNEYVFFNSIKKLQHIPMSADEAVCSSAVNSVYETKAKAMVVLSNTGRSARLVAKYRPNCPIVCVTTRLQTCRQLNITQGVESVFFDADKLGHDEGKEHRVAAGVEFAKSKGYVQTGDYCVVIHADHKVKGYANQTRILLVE
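In 50 mM imidazole pH 7.2 with 7 mM MgCl2, LmPK (0.1 nM) turned over PEP (0.5 mM) and ADP (0.1 mM) for 1 h at room temperature. Luciferase read-out of ATP.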
An asterisk follows results filed as active; u = inconclusive; x = no result given; [ ] = another dose, or the depositor's remark. Most compounds without a hit are left out; they make up all but 14% or so of the library. Unless noted, calls come from the whole dose curve; as a rule, active = well fitted curve in the direction sought with a large enough effect; inconclusive = small, poorly fitted or top-dose-only effect, or another doubt; inactive = no such curve, though single readings can be large; an effect the other way counts as inactive or inconclusive.

SMILES | Shiga inhibitor | FBPA Giardia inh | NS1 inh | CHX counter | LmPK inh
O=[N+]([O-])c1ccc(O)c(/C=N/n2cnc3ccccc32)c1 | -2.1 | 4.6% | -4.4% | 3.4 | 0.1%
CCN(C=NC1=NN(c2cccc(C(F)(F)F)c2)CC1)CC | 66.2 | -0.6% | -13.9% | 37.1* | -1.2%
COc1ccccc1-c1cc(C(=O)N/N=C\c2cnn(C)c2C)c2ccccc2n1 | 10.5 | 9.7% | -11.6% | -6.4 | 0.8%
CCOC(=O)c1c(C)[nH]c(C(=O)COC(=O)COc2ccc(OC)cc2)c1C | -14.6 | 3.8% | 9.4% | -1.8 | 1.2%
C(=Nc1cccc2c(N=Cc3ccco3)cccc12)c1ccco1 | 47.1* | u | x | 16.6 | 2.8%
COc1ccc(Nc2nc(N)nc(CN(C)C3CCCCC3)n2)cc1 | 15.0 | -15.8% | -7.8% | 9.4 | -10.6%
C/C(=N\NC(=O)CCc1ccccc1)C1C(=O)c2ccccc2C1=O | 66.9* | 8.1% | -4.5% | 24.1* | -1.2%
CC12CCC3C(CC3(C)C)C(C)(CCC1=O)O2 (stereo unspecified) | x | 1.9% | x | x | x
Clc1ccc(-c2csc(-c3cccnc3)n2)s1 | 54.0* | -4.3% | -49.5% | 32.1* | 1.5%
O=C(NCc1ccccc1)c1csc2c1CCCCC2 | 46.1 | -0.9% | -11.1% | 21.8 | -0.2%
CC1=NN(C(N)=S)C(=O)C1N=Nc1ccccc1O (stereo unspecified) | 15.5 | 25.2% | 14.8% | 15.3* | -5.9%
CCC(C)C(NC(=O)C(Cc1ccc(O)cc1)NC(=O)C(N)C(C)C)C(=O)NC(Cc1cnc[nH]1)C(=O)N1CCCC1C(=O)NC(Cc1ccccc1)C(=O)O (stereo unspecified) | 29.1 | -15.2% | x | -3.1 | x
COc1ccc(/C=N/NC(=O)c2cccnc2)cc1 | 121.0* | 4.5% | 2.0% | 31.5* | -0.2%
CC(/C=N/NC(=O)CSc1nnc(SCc2ccccc2)s1)=C\c1ccco1 | 6.3 | u | u | 13.6* | 4.1%
COc1ccc(N(Cc2cc(=O)[nH]c3ccccc23)C(C)=O)cc1 | 2.8 | 9.2% | -0.5% | 0.9 | 1.0%
COC(=O)c1sccc1NC(=O)Cc1ccc(OC)c(OC)c1 | 6.7 | -11.1% | -3.2% | 14.3 | 3.0%
Cc1ccc(-c2nc(N3CCOCC3)sc2C(=O)N2CCOCC2)cc1 | 23.8* | -1.3% | -13.1% | 10.6 | -3.4%
COCC1CCCN(C(=O)c2ccc3oc(CCCc4ccccc4)nc3c2)C1 (stereo unspecified) | 12.5 | x | 9.4% | 1.6 | -2.3%
CC(C)(C)C(=O)Nc1sc2c(c1C#N)CCC2 | -8.8 | 4.4% | 0.3% | 1.0 | 1.1%
Cc1ccc(-c2nnn(CCC(=O)NC(C)(C)C)n2)cc1 | 52.3* | 2.7% | -6.9% | 31.9* | -5.1%
Cc1nc2cc(N3CCCCC3)c(NC(=O)c3cccnc3)cc2c(=O)n1Cc1ccccc1 | -20.5 | -12.8% | -2.5% | -3.8 | -0.7%
CC(C)(C)c1csc(NC(=O)c2ccc(Cl)s2)n1 | 102.6* | 12.6% | -62.4% | 62.8* | 0.1%
Cc1ccc(SCC(=O)NCCCc2ccccc2)cc1 | -15.6 | 3.1% | -12.9% | 4.0 | -1.3%
CSc1ccc(/C=N/n2c(C)cc(C)cc2=O)cc1 | 111.7* | -6.5% | -9.9% | 27.1* | -21.9%
O=C(CCCOc1ccccc1)N1CCN(c2ccccn2)CC1 | 114.9* | 3.5% | -14.5% | 26.8* | -11.6%
SMILES | Shiga inhibitor | FBPA Giardia inh | NS1 inh | CHX counter | LmPK inh
CSc1nc(/C=C2\C=Nc3ccccc32)c(O)n1C | 117.1* | -21.0% | -8.0% | 17.3* | -14.1%
NNC(=O)c1cc2ccccc2[nH]1 | 10.7 | -0.1% | x | 4.6 | 2.2%
Cc1ccc(-c2nnc(-c3ccccc3Br)o2)cc1 | x | 2.3% | -25.8% | 37.6* | -8.0%
Clc1ccc(Nc2nc(-c3cccnc3)cs2)cc1 | 119.1* | 3.1% | -2.2% | 41.3* | 2.5%
Cc1ccc(/C=N/NC(=O)Cc2ccc(Cl)cc2)s1 | 1.8 | -5.6% | 0.9% | 4.5 | 1.2%
Cc1cccn2cc(CNc3ccccc3)nc12 | 68.1* | -13.9% | -0.2% | 50.6* | -7.4%
O=C(COc1ccc(Cl)cc1)Nc1ccc(NC(=O)c2ccco2)cc1 | -6.1 | -1.8% | -9.9% | -2.6 | 4.5%
Cc1ccc(NC(=O)CCNS(=O)(=O)c2ccc3[nH]c(=O)oc3c2)cc1N(C)C | -4.9 | u | 12.9% | -3.8 | -1.6%
CN=c1scc(-c2ccccc2F)n1/N=C(\C)c1cccnc1 | 148.5* | 0.0% | 2.1% | 48.0* | -7.4%
COc1cc(/C=C2/C(=N)N3N=C(CC(=O)N4CCOCC4)SC3=NC2=O)ccc1OCc1ccccc1 | 35.2* | x | 11.6% | 20.6* | 13.0%
CCCCn1c(-c2csc(CCC)c2)n[nH]c1=S | -8.0 | -0.5% | -80.6% | -1.0 | 22.4µM*
COc1ccccc1CCNC(=O)c1csc2c1CCCC2 | 37.8* | -1.9% | x | 13.1 | 3.2%
N/C(=N\OC(=O)c1cc(-c2ccccc2)nc2ccccc12)c1ccccn1 | -10.6 | -9.0% | -5.1% | 5.3 | -2.7%
O=C(c1ccc(OCC2CCCO2)cc1)N1CCc2ccccc2C1 (stereo unspecified) | 56.3* | 2.6% | x | 29.8* | -5.3%
COc1cccc(/C=C/c2ccccn2)c1O | 110.2* | -11.5% | -32.2% | 49.8* | -14.5%
Cc1ccccc1OCCNC(=O)c1ccc2ccccc2n1 | 93.4* | 0.4% | -43.5% | 70.5* | 1.5%
ClC1(Cl)CC1CSc1nc2ccccc2[nH]1 (stereo unspecified) | 60.5 | -1.7% | x | 42.4* | 6.4%
CCn1cc(Br)c(C(=O)Nc2ccc(C(=O)OC(C)C)cc2)n1 | 54.9 | -11.9% | -11.0% | 35.6 | -2.6%
COc1cccc(C(=O)OCCN(C)C(C)(C)C)c1 | -4.4 | -5.0% | 3.3% | -5.8 | 14.1%
O=C1NC(=O)N(Cc2ccccc2)C(=O)/C1=C/c1cnn(-c2ccccc2)c1 | 51.3* | 8.3% | x | 30.4* | -1.6%
Cc1sc(NC(=O)COc2ccccc2)c(C#N)c1C | 95.6* | -7.9% | x | 41.4* | 0.0%
C=CCc1ccccc1OCC(O)CN1C(=O)c2ccccc2C1=O (stereo unspecified) | -2.0 | 8.1% | -37.2% | 1.2 | -4.0%
CCN1CCN(c2nc3c(c(=O)[nH]c(=O)n3C)n2Cc2ccccc2)CC1 | -5.4 | 22.0% | 7.7% | -2.2 | -2.1%
Cc1nn(C)c(Sc2ccccc2N)c1[N+](=O)[O-] | 90.1 | -20.8% | 0.6% | 28.7* | 2.2%
N#Cc1cccc(-c2nc3cnc(N4CCOCC4)nc3n(C[C@H]3CCCO3)c2=O)c1 | x | 1.7% | x | x | x
CCc1ccc(NC(=O)COc2ccc3c(c2)OCO3)cc1 | 41.8* | x | -48.1% | 31.4* | -3.8%
O=C(Nc1ccc(NC(=O)C2CCCCC2)nc1)c1ccccn1 | 81.4* | -8.0% | -8.8% | 43.6* | -27.6%
CCc1cc(=O)oc2cc(OC(C)C(=O)NCc3ccccn3)ccc12 (stereo unspecified) | -3.5 | -9.9% | -0.6% | -7.4 | 5.3%
O=C(O)C/C(=C\c1cc(Cl)c2c(c1)OCO2)c1nc2ccccc2s1 | 3.9 | x | 4.9% | -2.3 | -4.0%
Cc1cc(C(=O)CSc2ccc(F)cc2)cc(C)c1OC(=S)N(C)C | 145.7* | -0.2% | 8.6% | 57.9* | -8.3%
